Data taken from PubChem BioAssay AID722 (NMMLSC, 2007).
Screen size: about 1,300 compounds; about 40 (3%) were called active. This excerpt belongs to a sample that is enriched for actives. Values without a mark were called inactive. Rule as the data show it: active = inhibition above about 30%; inactive = the rest.

Molecular target: fMet-Leu-Phe receptor (Homo sapiens) (UniProt P21462)
Test: human FPR1 ligand displacement screen – cell-based, flow cytometry, SAR analysis, primary screen (AID 722)
Settings: FPR-expressing cells, fluorescent ligand binding inhibition, hits give high values, concentration not given here

fMet-Leu-Phe receptor (Homo sapiens), sequence (P21462 whole entry, looked up): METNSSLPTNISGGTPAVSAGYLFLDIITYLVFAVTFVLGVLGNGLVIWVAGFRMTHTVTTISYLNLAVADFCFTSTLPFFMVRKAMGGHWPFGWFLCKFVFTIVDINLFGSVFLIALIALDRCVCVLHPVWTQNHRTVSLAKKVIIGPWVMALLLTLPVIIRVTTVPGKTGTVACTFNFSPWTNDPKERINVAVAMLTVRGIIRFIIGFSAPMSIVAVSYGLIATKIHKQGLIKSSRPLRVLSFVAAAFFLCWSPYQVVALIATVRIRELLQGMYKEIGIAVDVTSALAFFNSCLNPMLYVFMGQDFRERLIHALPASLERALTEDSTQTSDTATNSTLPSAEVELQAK

Compound	inhibition
COCCN1C(=O)C(=O)/C(=C(/O)c2ccccc2)C1c1ccc(OC)cc1OC (centres undefined)	10.5%
CCN1CCC2(CC1)N=C(c1ccccc1)C(=S)N2C(=O)c1ccccc1	2.1%
O=C(C1=C(O)C(=O)N(CCCN2CCOCC2)C1c1ccco1)c1ccco1 (centres undefined)	-4.4%
CCOc1ccc(/C(O)=C2\C(=O)C(=O)N(CCN3CCOCC3)C2c2ccc(Br)cc2)c(C)c1 (centres undefined)	-1.7%
O=C1C(=O)N(Cc2cccnc2)C(c2ccc(Br)cc2)/C1=C(\O)c1ccc(F)cc1 (centres undefined)	-5.5%
O=C1CC(c2ccccc2C(F)(F)F)C2=C(CC(c3cccs3)CC2=O)N1 (centres undefined)	32.3% (active)
COc1cc(C2C(C(C)=O)=C(O)C(=O)N2c2ccc(Br)cc2)ccc1O (centres undefined)	35.8% (active)
COc1ccc(C2SCC(=O)N2c2ccc(Br)cc2)cc1 (centres undefined)	1.9%
O=C1C(=O)N(c2nncs2)C(c2ccc(F)cc2)/C1=C(\O)c1ccccc1 (centres undefined)	5.9%
COc1ccc(C2/C(=C(/O)c3ccccc3)C(=O)C(=O)N2CCO)c(OC)c1 (centres undefined)	-12.1%
O=C(C(Cc1ccccc1)N1Cc2ccccc2C1=O)N1CCCCCC1 (centres undefined)	0.8%
O=C1CC(c2cccc(F)c2)C2=C(CC(c3cccs3)CC2=O)N1 (centres undefined)	-6.6%
Cc1ccc(CN(Cc2ccco2)C(=O)c2cccc(C)c2)cc1	-4.5%
O=C(C1=C(O)C(=O)N(CCCN2CCOCC2)C1c1cccnc1)c1cc2ccccc2o1 (centres undefined)	22.2%
O=C(c1ccccc1)N(Cc1ccco1)Cc1ccco1	7.4%
COc1ccccc1-c1c(C(F)(F)F)oc2cc(OC(=O)N3CCOCC3)ccc2c1=O	9.4%
Cn1c2c(c(=O)n3ncc(C(=O)O)c13)CN(Cc1ccccc1)CC2	-6.5%
COc1ccccc1CN1C(=O)c2nccnc2C1=O	1.8%
O=C1C(=O)N(CCN2CCOCC2)C(c2cccc(Br)c2)/C1=C(\O)c1ccccc1 (centres undefined)	1.8%
Cc1nnc(N2C(=O)C(=O)/C(=C(/O)c3ccc(F)cc3)C2c2cccc(Oc3ccccc3)c2)s1 (centres undefined)	-8.8%
Cn1c(NCCO)nc2c1c(=O)n(Cc1ccc(F)cc1)c(=O)n2C	-9.2%
COc1ccc(C2/C(=C(\O)c3ccccc3)C(=O)C(=O)N2CCCn2ccnc2)c(OC)c1 (centres undefined)	79.1% (active)
Cc1ccc(/C(O)=C2\C(=O)C(=O)NC2c2ccc(C)cc2)cc1 (centres undefined)	-7.7%

Compound	inhibition
CCOC(=O)Cc1c(C)nc2c(-c3ccccc3)c(-c3ccccc3)[nH]n2c1=O	-11.4%
O=C(C1=C(O)C(=O)N(CCCn2ccnc2)C1c1cccnc1)c1ccco1 (centres undefined)	33.2% (active)
Cc1ccc(N2C(=O)C(=O)/C(=C(\O)c3ccccc3)C2c2cccc(F)c2)cc1Br (centres undefined)	30.2% (active)
COc1ccc(/C(O)=C2/C(=O)C(=O)N(c3ccc(C)c(Br)c3)C2c2ccc(O)cc2)cc1 (centres undefined)	-5.2%
COc1ccc(C2C(C(=O)c3cccs3)=C(O)C(=O)N2Cc2cccnc2)cc1 (centres undefined)	-9.5%
Cc1cccc(C(=O)N(C(=O)c2cccc(C)c2)c2ncccn2)c1	-8.2%
COc1ccccc1C1CC(c2ccccc2)=NN1C(=O)c1ccccc1 (centres undefined)	0%
COc1ccc(C2C(C(=O)c3ccco3)=C(O)C(=O)N2CCN2CCOCC2)c(OC)c1 (centres undefined)	49.5% (active)
COc1ccc(C2/C(=C(\O)c3ccc(F)cc3)C(=O)C(=O)N2c2nnc(C)s2)cc1 (centres undefined)	4.6%
O=C(O)CCCN1C(=O)C(=O)/C(=C(/O)c2ccccc2)C1/C=C/c1ccccc1 (centres undefined)	44.6% (active)
CC(C)C(=O)N(Cc1ccco1)S(=O)(=O)c1cccc2cccnc12	82.2% (active)
COc1cccc(C2C(C(=O)c3cc4ccccc4o3)=C(O)C(=O)N2CCCN(C)C)c1 (centres undefined)	-4.2%
COC(=O)c1sc(N2C(=O)C(O)=C(C(=O)c3cc4ccccc4o3)C2c2ccc(OC)cc2)nc1C (centres undefined)	3.6%
Cn1c(OCc2cccnc2)nc2c1c(=O)n(Cc1ccc(F)cc1)c(=O)n2C	1%
O=C(C1=C(O)C(=O)N(CCCn2ccnc2)C1c1ccc(Cl)cc1Cl)c1ccco1 (centres undefined)	1.7%
Cc1onc(-c2ccccc2Cl)c1C(=O)Oc1cccc(F)c1	3.6%
O=C(C1=C(O)C(=O)N(CCCN2CCOCC2)C1c1cccnc1)c1ccco1 (centres undefined)	-9.2%
CCc1cc2c(=O)c(-c3nc4ccccc4[nH]3)c(C)oc2cc1OC(C)=O	-0.7%
COc1ccc(OC)c(NC(=O)C(C)n2sc3ccccc3c2=O)c1 (centres undefined)	2.2%
COCCCN1C(=O)C(=O)/C(=C(/O)c2ccccc2)C1c1ccc(Cl)cc1 (centres undefined)	0.5%
O=C1OC(c2ccccc2F)/C(=C(/O)c2ccccc2)C1=O (centres undefined)	2.1%
O=C(c1cccs1)N1c2ncnn2C2(CCCCC2)[C@@H]2CCCC[C@@H]21	0.9%
O=C(C1=C(O)C(=O)N(CCCn2ccnc2)C1c1ccc(Cl)cc1)c1cccs1 (centres undefined)	19.5%

Compound	inhibition
COc1ccccc1C1/C(=C(\O)c2ccc(C)cc2)C(=O)C(=O)N1Cc1cccnc1 (centres undefined)	-4.4%
CCc1c(C)nc2c(-c3ccccc3OC)c(C)[nH]n2c1=O	5.5%
O=C1C(=O)N(CCO)C(c2ccc([N+](=O)[O-])cc2)/C1=C(/O)c1ccc(Cl)cc1 (centres undefined)	-5.4%
CCCCc1c(O)nc(SCCN(C)C)n(-c2ccccc2)c1=O	-1%
CCOC(=O)c1c(NC(=O)c2ccco2)sc(C)c1C	-1.8%
CCc1ccc(C(=O)CSc2nc3nc(C)cc(C)c3c(=O)[nH]2)cc1	5.9%
COc1ccc(C2CC(=O)C3=C(C2)NC(=O)CC3c2cccs2)cc1OC (centres undefined)	-3.3%
O=C1NC(c2ccc(Br)cc2)/C(=C(\O)c2ccc(Cl)cc2)C1=O (centres undefined)	46.3% (active)
CCOC(=O)c1cc2ccccc2n1CC(=O)c1ccccc1	-0.2%
CCc1cc2c(=O)c(-c3nc4ccccc4n3C)c(C)oc2cc1O	-2.5%
N#CCn1c(=O)n(Cc2ccccc2)c(=O)c2oc3ccccc3c21	-0.8%
CCc1c(C)sc(NC(=O)c2cccc(F)c2)c1C(=O)OC	-9.8%
O=C1NC(c2cccc(F)c2)/C(=C(/O)c2ccc(Br)cc2)C1=O (centres undefined)	17%
COC(=O)c1ccccc1NC(=O)NC1CCCCC1	-4.1%
CCOC(=O)c1c(NC(=O)Cc2ccccc2)sc2c1CCCCC2	-0.4%
COc1ccc(C2C(C(=O)c3ccco3)=C(O)C(=O)N2CCN2CCOCC2)cc1 (centres undefined)	2.9%
COCCCN1C(=O)C(=O)/C(=C(/O)c2ccccc2)C1c1ccc(C(C)C)cc1 (centres undefined)	54.4% (active)
O=C1CC(c2cccc(Cl)c2)C2=C(CC(c3cccs3)CC2=O)N1 (centres undefined)	10.4%
COc1ccc(/C(O)=C2/C(=O)C(=O)N(CCCn3ccnc3)C2c2cccc(OC)c2)cc1 (centres undefined)	-6.1%
CCCN(C(=O)c1cccc(NC(=O)[C@H]2[C@@H]3C[C@@H]4[C@H]2C(=O)O[C@@H]4C3)c1)c1ccccc1F	-2.9%
CCOC(=O)c1c(NC(=O)c2cccnc2)sc2c1CCC(C(C)(C)C)C2 (centres undefined)	-8%
COc1ccc(NC(=O)C(NC(=O)Cc2cccs2)c2ccccc2)cc1 (centres undefined)	-2.6%
COc1ccc(C2C(C(=O)c3cccs3)=C(O)C(=O)N2CCN2CCOCC2)c(OC)c1 (centres undefined)	62% (active)

Compound	inhibition
CCSC1=C(C#N)C(c2ccc3c(c2)OCO3)CC(=O)N1 (centres undefined)	-2.1%
CN1C(=O)C2(/C(=C(/O)c3ccc(F)cc3)C(=O)C(=O)N2CCN2CCOCC2)c2ccccc21 (centres undefined)	-6.9%
CCOC(=O)c1c(NC(=O)c2cccc(Br)c2)sc(C)c1C	-4.3%
Cc1ccc(C)c(Cn2c(=O)cc(C)c3c(C)nn(-c4cccc(F)c4)c32)c1	-2.2%
Cc1cc(N2C(=O)CSC2c2ccccc2F)ccc1Br (centres undefined)	0.4%
COc1ccc(Oc2c(C(F)(F)F)oc3cc(OC(=O)c4c(OC)cccc4OC)ccc3c2=O)cc1	2.9%
CN1C(=O)C(=O)/C(=C(\O)c2ccc(Cl)cc2)C1c1ccc(Cl)cc1 (centres undefined)	-3.2%
CC(C)OC(=O)c1nonc1N(C(=O)c1ccccc1)C(=O)c1ccccc1	-0.6%
O=C1C(=O)N(CCO)C(c2cccc(F)c2)/C1=C(/O)c1ccccc1 (centres undefined)	-7.5%
O=C1C(=O)N(CCc2c[nH]c3ccccc23)C(c2ccc(Cl)cc2)/C1=C(/O)c1ccc(F)cc1 (centres undefined)	1.5%
O=C(O)COc1ccc(N2C(=O)C(=O)/C(=C(\O)c3ccccc3)C2c2cccc(F)c2)cc1 (centres undefined)	-6.1%
COc1cc(C2C(C(=O)c3cc4ccccc4o3)=C(O)C(=O)N2c2nnc(C)s2)ccc1O (centres undefined)	-5.6%
Cc1[nH]n2c(=O)cc(Cc3ccccc3)nc2c1-c1ccccc1	6.8%
COc1ccccc1-c1c(C(F)(F)F)oc2cc(OC(=O)c3ccccc3C)ccc2c1=O	2.7%
COc1cc(C2C(C(=O)c3cc4ccccc4o3)=C(O)C(=O)N2CCCN(C)C)cc(OC)c1OC (centres undefined)	14.6%
Cc1oc2cc(OCC(=O)O)ccc2c(=O)c1-c1ccc2c(c1)OCCO2	3.2%
COc1ccc(N(C(=O)c2cccnc2)S(=O)(=O)c2cccs2)cc1	13%
CCOC(=O)C(C#N)C(c1ccc2c(c1)OCO2)c1ccccc1OC (centres undefined)	-0.7%
O=C1C(=O)N(CCN2CCOCC2)C(c2ccc(Cl)cc2)/C1=C(\O)c1ccc(F)cc1 (centres undefined)	-8.1%
COc1ccc(/C(O)=C2/C(=O)C(=O)N(c3ccc(C)c(Br)c3)C2c2cccc(F)c2)cc1 (centres undefined)	20.6%
